Results on four compounds are retold here after PubChem BioAssay.

The nature of test [1]: yeast TOR pathway RPL19A-GFP modulators, primary screen, cell-based, S. cerevisiae, multiplex flow cytometry (AID 1862).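 Note: lower values mimic rapamycin by blocking the RPL19A rise seen in DMSO cells.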 The following applies: S. cerevisiae RPL19A-GFP strain, flow cytometry fluorescence, 3 h; at 10 µM; stronger effect = lower value.
Test [2] is described as follows: modulators of MEP2-GFP levels in yeast, primary screen, S. cerevisiae, multiplex flow cytometry (AID 1867;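 active = GFP response, as percent of the DMSO control, above the screen-wide mean plus 3 SD, about 139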;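 note: median GFP channel fluorescence of barcode-gated MEP2-GFP cells measured by flow cytometry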). Conditions: S. cerevisiae MEP2-GFP strain, 3 h, at 10 µM, stronger effect = higher value, 100% means same as DMSO wells.
The nature of test [3]: modulators of CIT2-GFP expression in yeast, primary screen, S. cerevisiae, GFP fusion, multiplex flow cytometry (AID 1870;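 active = percent response above a set limit, the screen-wide mean plus 3 SD, cut at about 130% in these data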;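 note: barcoded CIT2-GFP strain pooled with four other GFP strains with rapamycin as positive control; median GFP fluorescence per well over plate mean of DMSO wells so 100% = DMSO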). The following applies: 3 h, at 10 µM, stronger effect = higher value.
A short description of test [4]: modulators of LAP4-GFP expression in yeast, primary screen, S. cerevisiae, multiplex flow cytometry (AID 1873;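 active = GFP signal, as percent of the solvent control, above the screen mean plus 3 SD, about 149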). Conditions: 3 h, at 10 µM, stronger effect = higher value.
The nature of test [5]: modulators of AGP1-GFP expression in yeast TOR pathway, primary screen, cell-based, multiplex flow cytometry, S. cerevisiae (AID 1887;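 active = GFP signal above the screen-wide mean plus 3 SD, that is over about 124.5% of the solvent control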;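 note: AGP1-GFP fusion strain of S. cerevisiae within a five-strain barcoded multiplex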). Conditions: 3 h, at 10 µM, stronger effect = higher value.
Test [6] in a line: inhibitors of CD8+ T cell-vesicle binding, pilot screen, LFA-1/ICAM-1 modulator project, MLPCN validation set, flow cytometry (AID 2523;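 active = response below a set limit, under 55% cells CD8-positive and vesicle-bound, and CD8 cells' 90th-percentile brightness under 279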;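 for vesicle binding response: mean PE anti-B7-1 fluorescence of CD8+ cells relative to row control; 100% = QL9-loaded vesicles with DMSO vehicle in the same plate row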). Conditions: 2C mouse CD8+ T cells, at 7 µM, stronger effect = lower value; double positive events: measured here: CD8+/vesicle+ event percentage.
The target of test [7] is Integrin beta-1 (Homo sapiens) + Integrin alpha-4 (Homo sapiens) (UniProt P13612+P05556). The test is described as follows: inhibition of HUTS-21 binding to VLA-4, pilot screen, VLA-4 allosteric modulator project, U937 cells, HUTS-21 mAb, flow cytometry, validation set (AID 2674;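 active = inhibition above 50%, about 3 SD of the validation set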;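 note: antibody binding induced by the VLA-4 ligand LDV present at three times its Kd; 0% = LDV ligand with antibody and no compound and 100% = antibody without LDV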). Conditions: HUTS-21 LIBS mAb binding, at 6.7 µM, stronger effect = higher value, binding induced by LDV ligand.

Test [8] is described as follows: superoxide lowering in aged yeast cells, pilot screen, validation compound set (AID 2706;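 active = superoxide response below 65% of plate, a cut near 3 SD across the whole screen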;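 note: yeast exposed to compound for one week at 30 degrees C before staining; 100% = mean of all compound wells on the same plate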). Conditions: S. cerevisiae aging, superoxide DHE fluorescence; at 10 µM; stronger effect = lower value.
The target in test [9] is Beta-adrenergic receptor kinase 1 (Homo sapiens) (UniProt P25098). The experiment in a line: GRK2 binders displacing RNA aptamer, biochemical, validation, human GRK2, bead flow cytometry (AID 488806;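 active = aptamer binding inhibition above 30%, about 3 SD of noise from non-fluorescent compounds; inactive = inhibition at or below 30%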). The following applies: bead-bound GRK2, FAM-aptamer displacement, at 10 µM, stronger effect = higher value.
The target of test [10] is Beta-2 adrenergic receptor (Homo sapiens) (UniProt P07550). The experiment in a line: beta2AR agonists driving receptor internalization, pilot screen, cell-based, FAP fluorogen, flow cytometry, validation set (AID 504459;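 active = percent response above 42, roughly 3 SD of non-fluorescent test compounds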;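 note: agonist-driven loss of surface beta2AR via internalization measured by FAP dye flow cytometry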). The following applies: Am2.2-beta2AR cells, FAP surface receptor flow cytometry; at 10 µM; stronger effect = higher value.
Test [11] concerns the target AP-2 complex subunit beta (Homo sapiens) (UniProt P63010). The experiment in a line: inhibitors of arrestin peptide binding to AP2, pilot screen, biochemical, validation set, GST-AP2 beads, flow cytometry (AID 504541;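 active = inhibition above 54%, about 3 SD of non-fluorescent compounds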;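 note: AP2 carries R879A mutation and is captured from E. coli lysate; bead-bound FITC arrestin peptide fluorescence measuring arrestin peptide binding to AP2; 0% = DMSO wells and 100% = excess unlabeled arrestin peptide control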). The following applies: FITC arrestin peptide, at 10 µM, stronger effect = higher value, AP2 beta2 appendage fragment, R879A mutant.
Test [12] in a line: yeast V-ATPase proton transport modulators, S. cerevisiae, pHLuorin, HTS validation (AID 504600; in the data active = response above about 15%;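 note: plate controls were DMSO for no effect and reference compound for full effect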). Conditions: S. cerevisiae pHLuorin cytosolic pH, at 10 µM, stronger effect = higher value.
The test system of test [13] is anti-desmoglein-3 scFv antibody binding to human DSG3. The test is described as follows: inhibitors of anti-DSG3 scFv binding to DSG3, pilot screen, biochemical, validation compound set, bead-based, flow cytometry (AID 588368;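 active = binding below the plate cutoff, the plate median minus 3 SD, with a reading above zero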;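 note: signal is the median channel fluorescence of bead-bound GFP antibody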). The following applies: Protein G beads, DSG3-Fc, scFv-GFP binding, at 10 µM, stronger effect = lower value.
Test [14] is described as follows: inhibitors of fungal efflux pumps CDR1, CDR2, MDR1, pilot screen, validation compound set, multiplex, phenotypic (AID 588506;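 active = efflux inhibition above 0.42, the validation set average plus 4 SD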;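 note: Nile Red retained in cells so higher fluorescence means more efflux inhibition; 0 = negative control wells and 1 = enniatin B 25 µM full block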). Conditions: S. cerevisiae pump-expressing triplex, Nile Red efflux flow cytometry; at 10 µM; stronger effect = higher value; the pumps come from Candida albicans.
Test [15] has as its target ATP-binding cassette sub-family B member 6 (Homo sapiens) (UniProt Q9NP58). The test is described as follows: ABCB6 transporter inhibitors, pilot screen, K562-ABCB6 cells, flow cytometry, validation set (AID 588550;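 active = inhibition above the screen-wide mean plus 3 SD, about 51%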;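 note: 0% = DMSO wells and 100% = benzethonium chloride 70 µM positive control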). Conditions: K562-ABCB6 porphyrin accumulation, 1 h, at 10 µM, stronger effect = higher value.
A short description of test [16]: promoters of myeloid differentiation in arrested cells, primary screen, cell-based, GFP/MAC1 double positive, flow cytometry, validation set (AID 588685;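 active = differentiation response of at least 50%, scaled between solvent and reference control, from cells with both markers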;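 note: compound exposure lasts four days before antibody staining and flow analysis; 0% = DMSO wells and 100% = 5 µM fulvestrant positive control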). Conditions: ER-HoxA9 marrow cells, stronger effect = higher value, normalized: vehicle 0, fulvestrant 100.

Results filed as inconclusive are left out. Activity calls are given as the source filed them. Cut-off read from the data, not from the text of the source, unless noted: active = percent of DMSO control GFP below about 86%; inactive = the rest, inconclusive results apart.

AP-2 complex subunit beta (Homo sapiens), sequence (P63010 whole entry, looked up, the tested form may be a part, one chain of several): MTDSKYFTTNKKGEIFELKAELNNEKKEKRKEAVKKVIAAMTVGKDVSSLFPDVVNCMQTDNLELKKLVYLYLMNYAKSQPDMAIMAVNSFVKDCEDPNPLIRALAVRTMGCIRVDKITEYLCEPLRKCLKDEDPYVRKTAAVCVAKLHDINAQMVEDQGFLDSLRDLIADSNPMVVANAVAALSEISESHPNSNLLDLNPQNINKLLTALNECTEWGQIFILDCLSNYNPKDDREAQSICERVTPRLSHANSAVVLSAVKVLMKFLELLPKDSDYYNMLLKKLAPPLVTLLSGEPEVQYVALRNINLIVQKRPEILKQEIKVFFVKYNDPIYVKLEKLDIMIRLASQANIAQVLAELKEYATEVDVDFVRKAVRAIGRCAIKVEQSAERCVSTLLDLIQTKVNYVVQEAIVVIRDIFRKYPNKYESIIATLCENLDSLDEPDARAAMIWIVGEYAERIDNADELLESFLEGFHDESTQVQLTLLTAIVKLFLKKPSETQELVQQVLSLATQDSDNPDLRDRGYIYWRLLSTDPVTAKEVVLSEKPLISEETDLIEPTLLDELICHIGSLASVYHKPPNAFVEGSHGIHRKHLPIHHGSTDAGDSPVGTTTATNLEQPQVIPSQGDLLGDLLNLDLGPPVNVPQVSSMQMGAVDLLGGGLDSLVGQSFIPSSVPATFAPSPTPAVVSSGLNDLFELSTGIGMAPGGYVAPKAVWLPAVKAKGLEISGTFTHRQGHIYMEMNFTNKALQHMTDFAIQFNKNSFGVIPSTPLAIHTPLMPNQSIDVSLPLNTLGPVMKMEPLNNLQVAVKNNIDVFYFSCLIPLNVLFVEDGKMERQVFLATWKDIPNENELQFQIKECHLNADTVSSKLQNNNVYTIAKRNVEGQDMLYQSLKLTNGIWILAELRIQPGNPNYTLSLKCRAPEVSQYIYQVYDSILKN
ATP-binding cassette sub-family B member 6 (Homo sapiens), sequence (Q9NP58 whole entry, looked up): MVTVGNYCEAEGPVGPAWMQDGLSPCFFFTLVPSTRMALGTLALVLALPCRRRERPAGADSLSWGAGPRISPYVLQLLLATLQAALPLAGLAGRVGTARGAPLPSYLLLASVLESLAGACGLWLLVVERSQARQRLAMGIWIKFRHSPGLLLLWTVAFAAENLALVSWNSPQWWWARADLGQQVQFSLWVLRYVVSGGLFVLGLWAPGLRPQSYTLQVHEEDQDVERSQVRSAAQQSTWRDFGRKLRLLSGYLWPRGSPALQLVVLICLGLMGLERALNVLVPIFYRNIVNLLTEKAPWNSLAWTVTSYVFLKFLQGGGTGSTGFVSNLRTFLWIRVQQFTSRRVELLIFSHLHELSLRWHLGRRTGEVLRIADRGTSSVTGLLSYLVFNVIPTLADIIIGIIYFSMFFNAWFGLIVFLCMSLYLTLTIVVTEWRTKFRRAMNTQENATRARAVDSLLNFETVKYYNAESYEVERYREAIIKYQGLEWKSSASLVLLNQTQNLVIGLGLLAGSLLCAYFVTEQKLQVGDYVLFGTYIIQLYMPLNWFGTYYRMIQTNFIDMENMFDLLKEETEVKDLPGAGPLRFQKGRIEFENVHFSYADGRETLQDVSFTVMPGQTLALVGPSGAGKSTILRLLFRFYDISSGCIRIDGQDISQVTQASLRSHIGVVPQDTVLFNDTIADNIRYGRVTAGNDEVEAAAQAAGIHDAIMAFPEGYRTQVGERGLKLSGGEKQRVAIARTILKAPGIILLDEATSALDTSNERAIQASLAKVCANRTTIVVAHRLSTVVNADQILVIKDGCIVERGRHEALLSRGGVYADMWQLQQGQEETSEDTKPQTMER
Beta-2 adrenergic receptor (Homo sapiens), sequence (P07550 whole entry, looked up): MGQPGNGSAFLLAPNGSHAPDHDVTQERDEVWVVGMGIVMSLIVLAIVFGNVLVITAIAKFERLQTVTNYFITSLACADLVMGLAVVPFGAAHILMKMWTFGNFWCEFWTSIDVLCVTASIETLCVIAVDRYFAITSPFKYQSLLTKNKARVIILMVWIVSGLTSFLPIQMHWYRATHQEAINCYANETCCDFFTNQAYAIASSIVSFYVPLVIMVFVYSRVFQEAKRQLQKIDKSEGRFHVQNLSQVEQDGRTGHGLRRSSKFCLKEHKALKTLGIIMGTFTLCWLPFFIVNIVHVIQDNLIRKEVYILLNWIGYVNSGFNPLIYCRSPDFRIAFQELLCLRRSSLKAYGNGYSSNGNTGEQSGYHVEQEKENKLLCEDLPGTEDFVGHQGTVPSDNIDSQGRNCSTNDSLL
Integrin beta-1 (Homo sapiens) + Integrin alpha-4 (Homo sapiens), sequence (P05556 whole entry, looked up): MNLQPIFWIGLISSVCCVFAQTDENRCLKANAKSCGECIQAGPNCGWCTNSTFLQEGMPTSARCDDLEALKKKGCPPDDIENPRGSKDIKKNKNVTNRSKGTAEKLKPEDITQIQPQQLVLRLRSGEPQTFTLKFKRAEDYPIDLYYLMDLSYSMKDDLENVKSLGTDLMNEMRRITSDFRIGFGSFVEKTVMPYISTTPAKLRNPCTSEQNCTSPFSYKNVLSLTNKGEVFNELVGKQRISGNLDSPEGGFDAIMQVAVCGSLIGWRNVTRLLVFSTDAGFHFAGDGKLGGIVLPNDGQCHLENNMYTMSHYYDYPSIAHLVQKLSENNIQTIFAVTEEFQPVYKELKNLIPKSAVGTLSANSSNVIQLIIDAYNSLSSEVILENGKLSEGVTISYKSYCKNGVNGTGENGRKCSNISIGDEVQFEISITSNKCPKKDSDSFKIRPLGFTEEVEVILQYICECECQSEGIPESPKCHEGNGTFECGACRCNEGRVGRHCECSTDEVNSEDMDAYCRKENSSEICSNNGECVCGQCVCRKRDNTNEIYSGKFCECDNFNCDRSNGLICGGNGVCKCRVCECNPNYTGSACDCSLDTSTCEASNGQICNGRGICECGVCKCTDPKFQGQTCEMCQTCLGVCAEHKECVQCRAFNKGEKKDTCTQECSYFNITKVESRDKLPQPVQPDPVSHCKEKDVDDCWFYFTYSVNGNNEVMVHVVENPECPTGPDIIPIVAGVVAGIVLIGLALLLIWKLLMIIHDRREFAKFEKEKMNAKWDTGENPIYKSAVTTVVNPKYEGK
Integrin beta-1 (Homo sapiens) + Integrin alpha-4 (Homo sapiens), sequence (P13612 whole entry, looked up): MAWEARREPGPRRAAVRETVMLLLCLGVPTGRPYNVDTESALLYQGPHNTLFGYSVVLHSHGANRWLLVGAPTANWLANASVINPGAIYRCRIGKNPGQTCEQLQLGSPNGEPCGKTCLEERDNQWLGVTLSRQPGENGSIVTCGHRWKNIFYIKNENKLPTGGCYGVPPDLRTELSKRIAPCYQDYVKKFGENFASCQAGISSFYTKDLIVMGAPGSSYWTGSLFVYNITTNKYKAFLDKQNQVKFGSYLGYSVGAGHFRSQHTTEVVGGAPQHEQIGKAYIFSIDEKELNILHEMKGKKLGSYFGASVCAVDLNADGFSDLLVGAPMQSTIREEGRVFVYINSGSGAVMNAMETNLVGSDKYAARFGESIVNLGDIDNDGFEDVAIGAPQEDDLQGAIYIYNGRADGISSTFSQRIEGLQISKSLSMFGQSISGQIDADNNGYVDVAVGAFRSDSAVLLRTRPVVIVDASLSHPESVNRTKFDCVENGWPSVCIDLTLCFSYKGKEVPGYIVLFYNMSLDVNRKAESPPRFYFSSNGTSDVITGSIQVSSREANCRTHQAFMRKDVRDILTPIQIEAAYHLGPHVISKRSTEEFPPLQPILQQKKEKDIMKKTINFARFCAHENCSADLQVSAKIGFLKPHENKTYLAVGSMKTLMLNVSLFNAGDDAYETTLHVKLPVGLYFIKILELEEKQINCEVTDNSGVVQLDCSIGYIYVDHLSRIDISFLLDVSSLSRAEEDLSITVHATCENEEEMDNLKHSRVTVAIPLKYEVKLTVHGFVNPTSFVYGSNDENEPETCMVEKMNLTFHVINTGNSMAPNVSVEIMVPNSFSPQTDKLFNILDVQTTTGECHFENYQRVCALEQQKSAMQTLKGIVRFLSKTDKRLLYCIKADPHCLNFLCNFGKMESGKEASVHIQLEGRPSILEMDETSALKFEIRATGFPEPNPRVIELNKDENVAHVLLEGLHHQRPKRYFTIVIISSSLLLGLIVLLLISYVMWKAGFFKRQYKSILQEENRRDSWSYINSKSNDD
Beta-adrenergic receptor kinase 1 (Homo sapiens), sequence (P25098 whole entry, looked up): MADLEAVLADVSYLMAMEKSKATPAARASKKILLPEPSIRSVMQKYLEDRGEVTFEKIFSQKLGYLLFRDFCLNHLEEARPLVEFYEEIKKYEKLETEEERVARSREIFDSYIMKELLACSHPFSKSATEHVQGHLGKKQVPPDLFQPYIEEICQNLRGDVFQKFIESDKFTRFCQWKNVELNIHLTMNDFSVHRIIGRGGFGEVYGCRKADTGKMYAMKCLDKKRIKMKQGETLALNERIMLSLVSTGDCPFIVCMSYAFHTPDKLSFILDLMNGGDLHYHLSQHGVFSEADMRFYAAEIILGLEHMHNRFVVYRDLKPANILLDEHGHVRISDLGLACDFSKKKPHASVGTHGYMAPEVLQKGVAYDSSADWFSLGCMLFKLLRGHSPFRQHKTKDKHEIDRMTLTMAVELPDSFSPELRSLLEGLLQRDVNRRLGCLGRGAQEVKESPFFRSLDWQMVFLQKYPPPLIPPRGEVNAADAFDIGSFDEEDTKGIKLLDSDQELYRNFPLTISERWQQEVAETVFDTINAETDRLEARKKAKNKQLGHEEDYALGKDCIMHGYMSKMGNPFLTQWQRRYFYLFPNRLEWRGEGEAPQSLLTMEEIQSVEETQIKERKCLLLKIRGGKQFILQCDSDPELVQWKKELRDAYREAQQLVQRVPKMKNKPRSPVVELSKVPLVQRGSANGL

For the compound `O=C(c1ccco1)N1CCCN(Cc2nc(-c3ccc4c(c3)OCO4)no2)CC1`, in test [1], the percent of DMSO control GFP was 104% (inactive). The figures for the GFP response vs DMSO in test [2] and in [4] were 103% (inactive) and 98.6% (inactive), respectively. The percent response of DMSO control in [3] is 106% (inactive). For the same compound, in [5], the GFP response, % of DMSO was 102% (inactive). Also, the double positive events in test [6] stood at 62.2%. For the same compound, in [6], the vesicle binding response is 310% (inactive). Moreover, the inhibition is -0.45% (inactive) in [7], 7.41% (inactive) in [11] and 10% (inactive) in [15]. The superoxide response (% of plate) in [8] is 102% (inactive). For the same compound, the aptamer binding inhibition in test [9] was 2% (inactive). Moreover, the response is -9.4% (inactive) in test [10] and -0.63% (inactive) in [12]. In addition, in test [13], the binding (% of control) is 94.7% (inactive). Moreover, the efflux inhibition (fraction of control) in test [14] was 0.02 (inactive). The differentiation response in test [16] was -11.5% (inactive).

As to `O=C(O)C1Cc2ccccc2CN1S(=O)(=O)c1ccccc1` (stereo not drawn), in test [1], the percent of DMSO control GFP is 98.8% (inactive). In addition, the figures for the GFP response vs DMSO in test [2] and in test [4] were 104% (inactive) and 118% (inactive), respectively. Also, the percent response of DMSO control in test [3] was 92.9% (inactive). Further, the GFP response, % of DMSO in test [5] is 96.8% (inactive). The double positive events in test [6] came out at 60.9%. For the same compound, the vesicle binding response in [6] is 186% (inactive). Besides, the results for the inhibition in [7], in test [11] and in test [15] were -12.7% (inactive), 1.65% (inactive) and 9% (inactive), respectively. Moreover, in test [8], the superoxide response (% of plate) is 107% (inactive). The aptamer binding inhibition in test [9] is 4% (inactive). Further, the response in test [10] was -23.4% (inactive); in [12], 1.38% (inactive). Further, the binding (% of control) in test [13] is 104% (inactive). In addition, the efflux inhibition (fraction of control) in [14] was -0.17 (inactive). Moreover, the differentiation response in test [16] was 2.4% (inactive).

`CN1C(=O)NC(c2ccc(O)cc2)C2=C1CN(c1cccc3ccccc13)C2=O` (stereo not drawn): in test [1], the percent of DMSO control GFP was 102% (inactive). Also, the results for the GFP response vs DMSO in test [2] and in test [4] were 107% (inactive) and 94% (inactive), respectively. Besides, the percent response of DMSO control in test [3] is 106% (inactive). Also, the GFP response, % of DMSO in test [5] is 100% (inactive). In [6], this compound returned a double positive events of 64%. Also, in test [6], the vesicle binding response was 229% (inactive). The inhibition in test [7] is -1.49% (inactive); in test [11] it was 3.73% (inactive); in [15], -6% (inactive). Further, the superoxide response (% of plate) in test [8] was 94.5% (inactive). Further, the aptamer binding inhibition in test [9] is 0% (inactive). Moreover, the response in [10] was -19.6% (inactive); in test [12], -0.13% (inactive). The binding (% of control) in test [13] is 99.8% (inactive). The efflux inhibition (fraction of control) in test [14] was -0.23 (inactive). Moreover, in test [16], the differentiation response is 7.09% (inactive).

Consider `CC(C(=O)O)c1cccc(C(=O)c2ccccc2)c1` (stereo not drawn), for which the percent of DMSO control GFP in [1] is 102% (inactive). Moreover, the GFP response vs DMSO was 107% (inactive) in test [2] and 110% (inactive) in test [4]. In addition, in test [3], the percent response of DMSO control was 97.6% (inactive). Besides, the GFP response, % of DMSO in test [5] is 107% (inactive). Moreover, the double positive events in test [6] was 67.3%. The vesicle binding response in test [6] was 145% (inactive). In addition, the inhibition is 4.27% (inactive) in [7], -7.83% (inactive) in test [11] and 20% (inactive) in test [15]. Also, the superoxide response (% of plate) in test [8] was 97.3% (inactive). Moreover, in [9], the aptamer binding inhibition is 4% (inactive). Moreover, the response in test [10] was 6.64% (inactive); in test [12], -2.55% (inactive). In test [13], the binding (% of control) is 101% (inactive). Besides, the efflux inhibition (fraction of control) in test [14] was 0.36 (inactive). Besides, the differentiation response in test [16] was -7.5% (inactive).
